We go through 40 sequences from the OligoGym collection.
Also: reference of the scale not given here.

One assay has as its target POLH. Description: pooled miR-30 sensor sort-seq; sequence = guide strand. The settings on record: shRNA.
TAGCTTTTGTAGTCTCTCTTGT displayed a sensor-assay potency score (higher = more potent) of -0.253.

Turning to ATAACTTCTTAGCATCATCTGC, the sensor-assay potency score (higher = more potent) is -0.998.

TACACGAATGCTCACAACCAGC returned a sensor-assay potency score (higher = more potent) of -1.33.

In turn, TAGAAGCAGACTTTTCTGCTTA returned a sensor-assay potency score (higher = more potent) of 0.259.

TTTAGAGGATTCTTCTAGCTTC had a sensor-assay potency score (higher = more potent) of 0.456.

As for TAACTTTCTGCCTTTCTGCAGC, the sensor-assay potency score (higher = more potent) is -0.259.

TTGCTTTAGAGGATTCTTCTAG: the sensor-assay potency score (higher = more potent) was -0.177.

The target in a further assay is POLN. The assay is described as above. The settings on record: shRNA.
Regarding TAATGGATGAAGGTCTCGCAGA, the sensor-assay potency score (higher = more potent) is -0.869.

Consider TTGATCTTGTGAACCTGCCTGT, for which the sensor-assay potency score (higher = more potent) is 0.754.

As to TGACTTGATCTTGTGAACCTGC, the sensor-assay potency score (higher = more potent) amounted to 0.614.

On to TCTATTTGAATGTAGATGCATG, for which the sensor-assay potency score (higher = more potent) was -0.558.

Consider TTGCTCGTTATAAGAAACCGTT, for which the sensor-assay potency score (higher = more potent) is -0.677.

Turning to TTTTTGGTCAGCAGACAGCTGA, the sensor-assay potency score (higher = more potent) is -1.02.

The sequence TTATAAGAAACCGTTCTCCTGC came in with a sensor-assay potency score (higher = more potent) of 0.596.

With TTTACTAACACCACAATTCCTC, the sensor-assay potency score (higher = more potent) was -0.28.

The sequence TTCATTATTTATATTCTCCATT yielded a sensor-assay potency score (higher = more potent) of -0.758.

As for TTGCCATAAACCATAATCCTTC, the sensor-assay potency score (higher = more potent) was -1.02.

TTTGTTTACTTGTTTTCTCTGA came in with a sensor-assay potency score (higher = more potent) of -0.00359.

The target in the next assay is POLR2B. Described as above. The settings on record: shRNA.
With TTCTTTTTGTAAAACTTCCTTT, the sensor-assay potency score (higher = more potent) is -0.613.

With TTCTAAAATATCTCTGTCGGAC, the sensor-assay potency score (higher = more potent) is -0.797.

In turn, TATTATGCAACTGTCTTGGTTT showed a sensor-assay potency score (higher = more potent) of -0.109.

On to TTTTACAAAATTTATATCCTTC, for which the sensor-assay potency score (higher = more potent) turned out to be 0.417.

As to TTTCTCTTTAGTAACACCAGGC, the sensor-assay potency score (higher = more potent) was -0.352.

TAGGAACTGATTACAATCCAGC: the sensor-assay potency score (higher = more potent) was -0.664.

The sequence TAGTGCAACATTCTGTTCTTGG came in with a sensor-assay potency score (higher = more potent) of 0.768.

Take AAGATTGCAAACATGAACCTGA: the sensor-assay potency score (higher = more potent) amounted to 0.822.

Take TATCAAACCATCATCATCCAGC: the sensor-assay potency score (higher = more potent) is -0.225.

Regarding TAAAAGATTAGAAATCTTCTGC, the sensor-assay potency score (higher = more potent) worked out at 0.528.

Regarding TATATGTGGAACAATAAGCTAC, the sensor-assay potency score (higher = more potent) is -0.462.

Sequence TTTTCTCTTTAGTAACACCAGG returned a sensor-assay potency score (higher = more potent) of -1.3.

For the next assay, the target named is POLR3B. The description is as above. Conditions: shRNA.
In turn, TAGCTCATCACAGCAACTGTTG registered a sensor-assay potency score (higher = more potent) of -0.674.

Consider TAAATTTTTTGAACAAGTCTTC, for which the sensor-assay potency score (higher = more potent) is -0.054.

In turn, TAACAATGAAGTAGCCACCTGG displayed a sensor-assay potency score (higher = more potent) of -0.287.

TTTCCTTGTAGCAGCATCCAAC gave a sensor-assay potency score (higher = more potent) of -0.877.

For TTACATTGAAGCTTTCTTCAAC, the sensor-assay potency score (higher = more potent) was found to be 0.0741.

In the case of TTTATTAATTGTGTGTTCGTAC, the sensor-assay potency score (higher = more potent) came to 0.467.

The sequence TTGGTGTATCGTTTCAACGTAC had a sensor-assay potency score (higher = more potent) of -0.297.

In turn, TTAAGTACCACATAGGGTCAGC displayed a sensor-assay potency score (higher = more potent) of -0.683.

In turn, TTGACAATTATGTAGGGTCTGC gave a sensor-assay potency score (higher = more potent) of -0.266.

Sequence TATCCTTTAGGTCACATCCATC returned a sensor-assay potency score (higher = more potent) of -1.12.
